In the supplement of paper PMC13380429 one finds morphology score and SARS-CoV-2 infection rate data, which are given here for 29 compounds.

Assay [1] concerns Vero E6 infected with SARS-CoV-2. The experiment in a line: morphology score (similarity to uninfected cells); higher = more like uninfected cells. The following applies: 24 h.
For assay [2] the test system is unchanged. In words: SARS-CoV-2 infection rate relative to infected DMSO; higher = more infection, active = 60 or less. The following applies: 24 h.

Molecules are shown by their SMILES.

`Cc1ccc(NC(=O)C2(c3ccc4c(c3)OC(F)(F)O4)CC2)nc1-c1cccc(C(=O)O)c1` [lumacaftor] (10 µM) showed a morphology score in assay [1] of 0.0696. For the same compound, the SARS-CoV-2 infection rate in assay [2] is 114% (inactive).
Compound `CC(=O)NC[C@H]1CN(c2ccc(-c3ccc(CNCc4cnn[nH]4)cc3)c(F)c2)C(=O)O1` [radezolid] (10 µM) returned a morphology score in assay [1] of 0.0332. Also, in assay [2], the SARS-CoV-2 infection rate is 110% (inactive).
The corresponding values for `CN1[C@@H]2CC[C@H]1C[C@@H](OC(=O)c1cc(Cl)cc(Cl)c1)C2` [bemesetron] (10 µM) are 0.216 and 89.5% (inactive).
Turning to `CCCCCCN(CCCCCC)C(=O)Cc1c(-c2ccc(Cl)cc2)[nH]c2ccc(Cl)cc12` (10 µM), in assay [1], the morphology score was -0.00824. The SARS-CoV-2 infection rate in assay [2] was 103% (inactive).
In turn, `Cc1nc2c(OCc3ccccc3)cccn2c1CC#N` (10 µM) returned a morphology score in assay [1] of 0.0125. Moreover, in assay [2], the SARS-CoV-2 infection rate is 110% (inactive).
The matching figures for `CCc1cncnc1N1CCN(Cc2nc3cc(C(F)(F)F)ccc3[nH]2)CC1` (10 µM): -0.441 and 116% (inactive).
Turning to `COc1ccc(S(=O)(=O)Nc2c(C)cc(C)cc2C)cc1` (10 µM), the morphology score in assay [1] was found to be 0.217. In addition, the SARS-CoV-2 infection rate in assay [2] is 80.5% (inactive).
Consider `CC(=O)OCC(=O)[C@@]1(O)[C@@H](C)C[C@H]2[C@@H]3CCC4=CC(=O)C=C[C@]4(C)[C@@]3(F)[C@@H](O)C[C@@]21C` [betamethasone-acetate] (10 µM), for which the morphology score in assay [1] was -0.021. In addition, the SARS-CoV-2 infection rate in assay [2] is 114% (inactive).
In the case of `[I-].[K+]` [potassium-iodide] (10 µM), the morphology score in assay [1] is -0.0371. The SARS-CoV-2 infection rate in assay [2] is 114% (inactive).
For `Cc1ncc(-c2csc(N=C(N)N)n2)[nH]1` [zaltidine] (10 µM), in assay [1], the morphology score worked out at 0.0534. Also, the SARS-CoV-2 infection rate in assay [2] is 106% (inactive).
The matching figures for `COCCOc1ccc(N2CCN(CCn3ncc4c3nc(N)n3nc(-c5ccco5)nc43)CC2)cc1` [preladenant] (10 µM): 0.0084 and 111% (inactive).
Compound `CS(=O)(=O)N1CCc2c(-c3cnc(N)nc3)nc(N3CCOCC3)nc21` (0.833333 µM) returned a morphology score in assay [1] of 0.0917. The SARS-CoV-2 infection rate in assay [2] was 110% (inactive).
Take `Cc1cccc(NC(=O)c2ccc(C(F)(F)F)cc2C(=O)O)n1` (10 µM): in assay [1], the morphology score is -0.208. Also, in assay [2], the SARS-CoV-2 infection rate is 109% (inactive).
For the compound `Nc1cc(C(F)(F)F)c(-c2cc(N3CCOCC3)nc(N3CCOCC3)n2)cn1` [buparlisib] (10 µM), the morphology score in assay [1] is -0.0939. Moreover, in assay [2], the SARS-CoV-2 infection rate was 103% (inactive).
The corresponding values for `CCOc1cc(C=O)ccc1O` [ethyl-vanillin] (10 µM) are 0.19 and 100% (inactive).
As for `Cc1cc(CC(C)CC(C)(C)C)n(O)c(=O)c1` (stereo not drawn) [piroctone-olamine] (10 µM), the morphology score in assay [1] turned out to be 0.406. In assay [2], the SARS-CoV-2 infection rate is 88% (inactive).
In the case of `O=C1NC(=O)C(c2cnc3ccccn23)=C1c1cn2c3c(cc(F)cc13)CN(C(=O)N1CCCCC1)CC2` (10 µM), the morphology score in assay [1] is -0.436. In assay [2], the SARS-CoV-2 infection rate is 105% (inactive).
For the compound `CCOc1ccc(Cc2cc([C@]34OC[C@](CO)(O3)[C@@H](O)[C@H](O)[C@H]4O)ccc2Cl)cc1` [ertugliflozin] (10 µM), the morphology score in assay [1] was -0.0565. Besides, the SARS-CoV-2 infection rate in assay [2] is 107% (inactive).
In the case of `Nc1nc2[nH]cc(CCc3ccc(C(=O)N[C@@H](CCC(=O)O)C(=O)O)cc3)c2c(=O)[nH]1` [pemetrexed] (10 µM), the morphology score in assay [1] was -0.15. Also, the SARS-CoV-2 infection rate in assay [2] is 121% (inactive).
For `CC(C)[C@H](CO)Nc1nc(Nc2cc(N)cc(Cl)c2)c2ncn(C(C)C)c2n1` [aminopurvalanol-a] (0.833333 µM), the morphology score in assay [1] is -0.224. Besides, the SARS-CoV-2 infection rate in assay [2] was 108% (inactive).
With `O=C1S/C(=C\c2ccc(OCc3cccc(B(O)O)c3)cc2)C(=O)N1Cc1ccc(F)cc1` (10 µM), the morphology score in assay [1] worked out at 0.0573. Further, in assay [2], the SARS-CoV-2 infection rate is 104% (inactive).
In the case of `CC(=O)Nc1ccc(S(=O)(=O)Nc2ccc([N+](=O)[O-])cc2)cc1` [sulfanitran] (10 µM), the morphology score in assay [1] was -0.126. Besides, the SARS-CoV-2 infection rate in assay [2] was 108% (inactive).
In assay [1], `Fc1ccc(-c2c3cccc(C(F)(F)F)c3nn2Cc2ccc(F)cc2Cl)cc1` (10 µM) had a morphology score of 0.289. Further, the SARS-CoV-2 infection rate in assay [2] is 95.5% (inactive).
The matching figures for `CC(C)CC(=O)Nc1n[nH]c2c1CN(C(=O)C1CCN(C)CC1)C2(C)C` (10 µM): 0.099 and 113% (inactive).
The matching figures for `N=C(N)c1ccc(OCCCCCOc2ccc(C(=N)N)cc2)cc1` [pentamidine] (10 µM): 0.104 and 109% (inactive).
`C/C(=N\Nc1nnc2c(n1)[nH]c1c(C)cccc12)c1ccccn1` (10 µM) registered a morphology score in assay [1] of 0.01. In assay [2], the SARS-CoV-2 infection rate is 107% (inactive).
The corresponding values for `CCn1cc(C(=O)O)c(=O)c2cnc(N3CCNCC3)nc21` [pipemidic-acid] (10 µM) are 0.136 and 102% (inactive).
With `CCc1nc(N)nc(N)c1-c1ccc(Cl)cc1` [pyrimethamine] (0.833333 µM), the morphology score in assay [1] was -0.0159. Moreover, the SARS-CoV-2 infection rate in assay [2] is 115% (inactive).
`CCCCCCCC/C=C\CCCCCCCC(N)=O` [oleamide] (10 µM) returned a morphology score in assay [1] of 0.242. In addition, the SARS-CoV-2 infection rate in assay [2] is 94.5% (inactive).
